Screens: PubChem, Bradner/Qi Labs at DFCI
This excerpt belongs to a sample that is enriched for hits.
CBX7 AlphaScr – inhibitors of human CBX7 binding to H3K27me3 peptide. O95931. normalised signal (fraction of DMSO) (test concentration not listed). AlphaScreen His6-CBX7 / biotin-H3K27me3 peptide binding; active compounds read low. 66,000 compounds, 1.1% hits; in the data active = normalised signal below about 0.5
Target sequence (O95931 whole entry, looked up): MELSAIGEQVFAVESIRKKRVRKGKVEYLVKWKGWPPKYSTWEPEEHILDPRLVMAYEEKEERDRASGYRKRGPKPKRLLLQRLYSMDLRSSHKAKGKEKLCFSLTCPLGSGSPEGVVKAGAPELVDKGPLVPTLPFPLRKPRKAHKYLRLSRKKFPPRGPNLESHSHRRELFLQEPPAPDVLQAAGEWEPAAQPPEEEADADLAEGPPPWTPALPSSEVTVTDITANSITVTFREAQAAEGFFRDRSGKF
A number is an active result; – = inactive.

SMILES	CBX7 AlphaScr
OC(CCc1ccccc1)(CCN1CCCCC1)c1ccccc1 (stereo not drawn)	–
CCCCCCOc1ccc(N2C(=O)CC(N3CCOCC3)C2=O)cc1 (stereo not drawn)	–
O=C(c1ccc(C#Cc2ccccc2)o1)N1CCN(c2ccccn2)CC1	0.45
Cc1ccc(Cn2cc(CCC(=O)NCc3ccccc3)c3ccccc32)cc1	–
c1ccc(-c2nc3ccccn3c2Nc2ccc3c(c2)OCCO3)nc1	0.073
COc1ccc(N2CCN(c3oc(COc4cccc(C)c4)nc3C#N)CC2)cc1	0.49
Cc1ccc(Nc2c(-c3ccsc3)nc3cccc(C)n23)cc1	–
O=C1C2=C(Nc3ccccc3SC2c2ccc3c(c2)OCO3)c2ccccc21 (stereo not drawn)	0.354
Fc1ccc(Nc2c(-c3ccccc3)nc3ccccn23)cc1	–
Cc1ccc(CNC(=O)c2ccc3c(c2)N(Cc2ccc(Cl)cc2)C(=O)c2ccccc2S3)cc1	–
CCOC(=O)c1cnc2ccc(C)cc2c1Nc1ccc(C)cc1	–
Cc1nc2cc(-c3ccc(Cl)cc3)nn2c(C)c1CCC(=O)Nc1cccc(C(F)(F)F)c1	–
COCCCNC(=O)c1sc2ncn(CC(=O)N3CC(C)CC(C)C3)c(=O)c2c1C (stereo not drawn)	–
CCOc1ccccc1NC(=O)CSc1nccn1-c1cccc(OC)c1	0.48
O=C1Nc2ccccc2Oc2cc([N+](=O)[O-])cc(Oc3cccc(Cl)c3Cl)c21	0.482
O=C1Nc2ccccc2SC(c2ccccc2)C1O (stereo not drawn)	0.193
Cc1cccn2c(Nc3ccccc3)c(-c3ccccn3)nc12	–
CCOC(=O)C1CCCN(C(=O)Cn2nc(Cc3ccncc3)c3ccccc3c2=O)C1 (stereo not drawn)	–
O=C(Nc1nnc(-c2cccs2)o1)c1ccc(S(=O)(=O)N2CCCCC2)cc1	–
CCC1CCCCN1S(=O)(=O)c1ccc(C(=O)Nc2nnc(-c3ccc(OC)cc3)o2)cc1 (stereo not drawn)	–
Cc1nc(C)c(-c2csc(Nc3ccccc3)n2)s1	0.48
N#Cc1nc(COc2ccc(Cl)cc2)oc1N1CCCCCC1	0.37
CCOc1ccc2nc(N3CCC(C(=O)NCc4cccc(Cl)c4)CC3)sc2c1	–
CCN1CCN(c2oc(COc3ccc(F)cc3)nc2C#N)CC1	–
O=C(CN1C(=O)CSc2ccccc21)NC1CC1	–
SMILES	CBX7 AlphaScr
CCOC(=O)c1cnc2c(OC)cccc2c1Nc1ccc(CC)cc1	–
COc1ccc(CN(C)CCc2ccccn2)cc1	–
COc1ccc(-c2nc(-c3ccccc3F)[nH]c2-c2ccc(OC)cc2)cc1	0.47
CCc1ccc(NC(=O)Cn2cnc3sc(C)c(S(=O)(=O)N4CC(C)CC(C)C4)c3c2=O)cc1 (stereo not drawn)	–
COc1ccc(NC(CNS(=O)(=O)c2ccc(Cl)cc2)c2ccccc2)cc1 (stereo not drawn)	–
O=C1c2ccccc2C(Nc2ccc(Br)cc2)N1c1cccnc1 (stereo not drawn)	–
Cc1ccc(C2NC(C(=O)O)Cc3c2[nH]c2ccccc32)cc1 (stereo not drawn)	–
CCOC(=O)c1cnc2c(C(F)(F)F)cccc2c1Nc1ccc(N(C)C)cc1	0.16
C=CCn1c(C2CC(=O)N(c3ccc(Br)cc3)C2)nc2ccccc21 (stereo not drawn)	–
O=C(c1cnc(N2CCN(c3ncccn3)CC2)c2ccccc12)N1CCN(c2ccccn2)CC1	–
CCC(C)NC(=O)c1c[nH]c2ccc(S(=O)(=O)N(CC)c3ccccc3)cc2c1=O (stereo not drawn)	–
CCn1cc(C(=O)NCCN(C)C)c(=O)c2ccc(C)nc21	–
Cc1onc(-c2ccccc2)c1C(=O)Nc1ccc(S(=O)(=O)Nc2nccs2)cc1	–
Cc1ccc(Nc2c(-c3ccccn3)nc3ccc(Cl)cn23)cc1	–
Fc1ccc(-c2cc(C(F)(F)F)n3ncnc3n2)cc1	0.47
CCOC(=O)c1cnc2c(OC)cccc2c1N1CCN(c2ccccc2)CC1	–
Cc1ccc(CNC(=O)Cn2ncc3ccsc3c2=O)cc1	–
COCCNC(=O)c1nn(-c2ccccc2OC)c(=O)c2ccccc12	–
Cc1ccc(Nc2c(-c3cccnc3)nc3cc(C)ccn23)cc1	–
CCOC(=O)c1ccc(NC2c3ccccc3C(=O)N2c2ccc(OCC)cc2)cc1 (stereo not drawn)	–
c1ccc(-c2nnc3sc(-c4cnccn4)nn23)cc1	–
CCOC(=O)c1cnc2ccc(C)cc2c1Nc1ccc(N(CC)CC)cc1	0.417
CCCc1nc(Nc2nc3ccccc3o2)ncc1C(=O)OCC	–
O=S(=O)(NCC(Nc1ccccc1)c1ccccc1)c1ccc(Cl)cc1 (stereo not drawn)	–
O=C(CC1Sc2ccccc2NC1=O)Nc1ccc2c(c1)OCCO2 (stereo not drawn)	–
CCN(CC)S(=O)(=O)c1ccc2c(c1)N(CC(=O)N1CC(C)CC(C)C1)C(=O)CO2 (stereo not drawn)	–
Cc1cccc(-n2c(/C=C/c3c(C)n(C)c4ccccc34)nc3ccccc3c2=O)c1	–
Cc1ccccc1OCc1nc(C#N)c(N2CCCCC2)o1	–
CCCNC(=O)C1CCCN(c2nc3ccc(OCC)cc3s2)C1 (stereo not drawn)	–
